Assay [1] concerns the target human RAR-related Orphan Receptor beta (RORb), RORB (gene 6096) (UniProt Q92753). Kind of assay: ATG_RORb_TRANS: Attagene TRANS-FACTORIAL HepG2 Assay for human RAR-related Orphan Receptor beta (RORb) (AID 2283010; active means hit-call score of the fitted dose curve at least 0.9, where 1 is the maximum). The essentials: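 Read-out is reporter mRNA induction, quantified by RT-PCR with fluorescent capillary electrophoresis, 24 h post-dose in transiently transfected HepG2 expressing exogenous NR-Gal4 chimera. Activity fitted upward versus DMSO.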

In assay [2] the target is human RAR-related Orphan Receptor gamma (RORg), RORC (gene 6097) (UniProt P51449). Kind of assay: ATG_RORg_TRANS: Attagene TRANS-FACTORIAL HepG2 Assay for human RAR-related Orphan Receptor gamma (RORg) (AID 2283011; active means hit-call score of the fitted dose curve at least 0.9, where 1 is the maximum). The essentials:
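Readout: reporter transcript induction (RT-PCR, fluorescent primer extension, capillary electrophoresis) after 24 h compound exposure of transiently transfected HepG2 cells carrying a RORg-Gal4 chimera and GAL4-UAS reporters; DMSO served as baseline, with increasing signal fitted.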

The target in assay [3] is Retinoic acid receptor RXR-alpha (Homo sapiens) (UniProt P19793). Kind of assay: ATG_RXRa_TRANS: Attagene TRANS-FACTORIAL HepG2 Assay for human Retinoid X Receptor alpha (RXRa) (AID 2283012; active means hit-call score of the fitted dose curve at least 0.9, where 1 is the maximum). The gist of the method:
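TRANS format reporting activity of exogenous RXRa-Gal4 chimera in transiently transfected HepG2, 24 h exposure. Reporter transcripts quantified by RT-PCR with capillary electrophoresis, with gain of signal scored relative to DMSO.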

Assay [4] deals with human Retinoid X Receptor beta (RXRb), RXRB (gene 6257) (UniProt P28702). Kind of assay: ATG_RXRb_TRANS: Attagene TRANS-FACTORIAL HepG2 Assay for human Retinoid X Receptor beta (RXRb) (AID 2283013; active means hit-call score of the fitted dose curve at least 0.9, where 1 is the maximum). The essentials: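 Readout is reporter transcript induction after 24 h dosing. It is measured by RT-PCR of total RNA followed by fluorescent capillary electrophoresis. HepG2 liver cells carry transfected multiple reporter units driven by an exogenous RXRb-Gal4 fusion; activity is relative to DMSO.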
Chain of human Retinoid X Receptor beta (RXRb), RXRB (gene 6257) (P28702 whole entry, looked up, the tested form may be a part): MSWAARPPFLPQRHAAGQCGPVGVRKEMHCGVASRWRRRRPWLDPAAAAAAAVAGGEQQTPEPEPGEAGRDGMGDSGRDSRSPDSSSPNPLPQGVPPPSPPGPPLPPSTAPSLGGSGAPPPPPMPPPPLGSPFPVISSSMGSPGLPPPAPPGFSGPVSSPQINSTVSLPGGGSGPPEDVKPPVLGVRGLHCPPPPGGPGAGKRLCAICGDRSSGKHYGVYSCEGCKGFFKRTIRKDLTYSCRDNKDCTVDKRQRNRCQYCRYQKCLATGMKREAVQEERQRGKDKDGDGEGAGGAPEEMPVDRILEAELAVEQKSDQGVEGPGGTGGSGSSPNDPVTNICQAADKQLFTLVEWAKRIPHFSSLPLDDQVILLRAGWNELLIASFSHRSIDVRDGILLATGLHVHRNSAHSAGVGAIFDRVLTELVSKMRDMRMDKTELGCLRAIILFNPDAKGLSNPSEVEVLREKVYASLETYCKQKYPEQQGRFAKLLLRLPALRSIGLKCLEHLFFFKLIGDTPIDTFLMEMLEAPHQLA

Assay [5] has as its target human Thyroid Receptor alpha (THRa1), THRA (gene 7067) (UniProt P10827). Kind of assay: ATG_THRa1_TRANS: Attagene TRANS-FACTORIAL HepG2 Assay for human Thyroid Receptor alpha (THRa1) (AID 2283014; active means hit-call score of the fitted dose curve at least 0.9, where 1 is the maximum). The gist of the method:
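HepG2 cells transiently transfected with multiplexed GAL4-UAS reporter units for exogenous chimeric THRa1-Gal4; reporter mRNA measured 24 h after dosing by RT-PCR, 6-FAM labelling, HpaI digestion and capillary electrophoresis. Gain-of-signal fitted versus DMSO baseline.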

Read-out in assay [6]: Interleukin-1 alpha (IL1a), IL1A (gene 3552)
Kind of assay: BSK_BE3C_IL1a: BioMAP Diversity Plus: BE3C Assay for Interleukin-1 alpha (IL1a) Biomarker Activity (AID 2283016). The note with it: primary human bronchial epithelial cells; actives raise or lower the signal. The gist of the method: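 IL-1a measured by ELISA after 24 h treatment of human primary bronchial epithelial cells, with gain or loss of signal fitted versus DMSO. Parallel cultures stained with SRB gauge overt cytotoxicity.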

Read-out in assay [7]: Monocyte Chemoattractant Protein-1 (MCP1), CCL2 (gene 6347)
Kind of assay: BSK_3C_MCP1: BioMAP Diversity Plus: 3C Assay for Monocyte Chemoattractant Protein-1 (MCP1) Biomarker Activity (AID 2283017). The note with it: primary human endothelial cells (HUVEC); actives raise or lower the signal. The essentials: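 Primary human umbilical vein endothelial cells (3C system) were exposed to test chemical for 24 h, after which MCP-1 was quantified by ELISA. Activity was fitted bidirectionally against DMSO as negative control and baseline.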

Read-out in assay [8]: Monocyte Chemoattractant Protein-1 (MCP1), CCL2 (gene 6347)
Kind of assay: BSK_4H_MCP1: BioMAP Diversity Plus: 4H Assay for Monocyte Chemoattractant Protein-1 (MCP1) Biomarker Activity (AID 2283018). The note with it: primary human endothelial cells (HUVEC); actives raise or lower the signal. The essentials:
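ELISA of MCP-1 (CCL2) 24 h after chemical dosing of HUVEC in the BioMAP 4H system. Gain or loss versus DMSO fitted; parallel SRB staining (560 nm) tracked overt cytotoxicity.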

Read-out in assay [9]: Human Leukocyte Antigen - DR isotype (HLADR), HLA-DRA (gene 3122)
Kind of assay: BSK_3C_HLADR: BioMAP Diversity Plus: 3C Assay for Human Leukocyte Antigen - DR isotype (HLADR) Biomarker Activity (AID 2283019).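 On outcome: ELISA of cell-surface HLA-DR on HUVEC 24 h after dosing.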 Particulars: primary human endothelial cells (HUVEC); actives raise or lower the signal. The essentials:
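Primary human umbilical vein endothelial cells (3C system) were dosed with compound and cell-surface HLA-DR was quantified by ELISA at 24 h. Activity was fitted bidirectionally against DMSO as negative control and baseline.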

Read-out in assay [10]: Interleukin-8 (IL8), CXCL8 (gene 3576)
Put plainly: BSK_3C_IL8: BioMAP Diversity Plus: 3C Assay for Interleukin-8 (IL8) Biomarker Activity (AID 2283020). Particulars: primary human endothelial cells (HUVEC); actives raise or lower the signal. The essentials:
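IL-8 was measured by ELISA in HUVEC cultures 24 h after chemical dosing, with gain or loss of signal fitted relative to DMSO. Parallel SRB total-protein staining tracked overt cytotoxicity.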

Read-out in assay [11]: Monokine induced gamma interferon (MIG), CXCL9 (gene 4283)
Put plainly: BSK_3C_MIG: BioMAP Diversity Plus: 3C Assay for Monokine induced gamma interferon (MIG) Biomarker Activity (AID 2283021).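 On AC50: MIG protein level measured by immunoassay in the treated endothelial cultures.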 Particulars: primary human endothelial cells (HUVEC); actives raise or lower the signal. The gist of the method: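 ELISA measurement of MIG in human umbilical vein endothelial cells 24 h after treatment. Cytotoxicity tracked by SRB staining in parallel cultures; gain or loss of signal fitted relative to DMSO.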

The target in assay [12] is human Vitamin D Receptor (VDR), VDR (gene 7421) (UniProt P11473). Put plainly: ATG_VDR_TRANS: Attagene TRANS-FACTORIAL HepG2 Assay for human Vitamin D Receptor (VDR) (AID 2283022; active means hit-call score of the fitted dose curve at least 0.9, where 1 is the maximum). The essentials:
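HepG2 cells were transiently transfected with multiple GAL4-UAS reporter units, so signal reflects exogenous chimeric receptor-Gal4 activity. After 24 h compound exposure, reporter mRNA was measured by RT-PCR, fluorescent labelling and capillary electrophoresis, fitted for gain of signal versus DMSO.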

A short description of assay [13]: BSK_3C_SRB: Viability Assessment in the BioMAP Diversity Plus: 3C Assay (AID 2283023).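 Further: fitted both ways against DMSO so a hit may be signal rise or drop.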 Particulars: primary human endothelial cells (HUVEC). The essentials: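 Primary human umbilical vein endothelial cells in the 3C system were read 24 h after compound dosing. Total protein was stained with 0.1% sulforhodamine B after 10% TCA fixation and read at 560 nm, with bidirectional fitting against DMSO as baseline.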

Read-out in assay [14]: Matrix Metallopeptidase 1 (MMP1), MMP1 (gene 4312)
Kind of assay: BSK_BE3C_MMP1: BioMAP Diversity Plus: BE3C Assay for Matrix Metallopeptidase 1 (MMP1) Biomarker Activity (AID 2283024). The note with it: primary human bronchial epithelial cells; actives raise or lower the signal. The essentials:
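ELISA measurement of MMP-1 after 24 h compound exposure of primary human bronchial epithelial cells. Changes in either direction fitted relative to DMSO; parallel SRB staining checked overt cytotoxicity.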

Assay [15] can be described thus: BSK_3C_Vis: BioMAP Diversity Plus: 3C Assay for Morphology Visualization (AID 2283025).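 Further: fitted both ways so gain or loss versus DMSO counts.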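 On AC50: light microscopy image of cell morphology used as background control.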 Particulars: primary human endothelial cells (HUVEC). The essentials: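 Light-microscopy visualization of HUVEC cultures at 24 h post-treatment, with DMSO as baseline for bidirectional fitting.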
Read-out in assay [16]: Pselectin, SELP (gene 6403)
Kind of assay: BSK_4H_Pselectin: BioMAP Diversity Plus: 4H Assay for Pselectin Biomarker Activity (AID 2283026). Particulars: primary human endothelial cells (HUVEC); actives raise or lower the signal. The essentials:
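ELISA of surface P-selectin on HUVEC, 24 h after dosing, with parallel SRB staining (0.1% after 10% TCA fixation, 560 nm) for overt cytotoxicity. Activity fitted in both directions relative to DMSO.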

Assay [17] can be described thus: BSK_4H_SRB: Viability Assessment in the BioMAP Diversity Plus: 4H Assay (AID 2283027).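 Further: cells exposed to compound for 24 h before staining.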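 On AC50: curves fitted both ways versus DMSO so AC50 may be loss or gain.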 The note with it: primary human endothelial cells (HUVEC). The essentials:
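HUVEC, 24 h post-dose; 10% TCA fix, 0.1% SRB stain, A560 nm. Total protein = overt cytotoxicity, parallel to biomarker read. Bidirectional fit vs DMSO baseline.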

Assay [18] is described as follows: BSK_BE3C_SRB: Viability Assessment in the BioMAP Diversity Plus: BE3C Assay (AID 2283028). Particulars: primary human bronchial epithelial cells. The essentials: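 Human primary bronchial epithelial cells were exposed to test chemicals for 24 h. Total protein in parallel cultures was then measured by staining with 0.1% sulforhodamine B after 10% TCA fixation, with absorbance read at 560 nm. Activity was fitted bidirectionally against DMSO.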

Read-out in assay [19]: Thrombomodulin, THBD (gene 7056)
Put plainly: BSK_3C_Thrombomodulin: BioMAP Diversity Plus: 3C Assay for Thrombomodulin Biomarker Activity (AID 2283029). Particulars: primary human endothelial cells (HUVEC); actives raise or lower the signal. The gist of the method: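 ELISA measurement of thrombomodulin on HUVEC surface 24 h after chemical dosing; activity fitted in both directions relative to DMSO vehicle.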

Records with an inconclusive call do not appear. Calls of active or inactive are those of the source. How the source made its calls, unless noted: active means hit-call score of the fitted dose curve at least 0.9, where 1 is the maximum; inactive means score below 0.9.

Chain of human Thyroid Receptor alpha (THRa1), THRA (gene 7067) (P10827 whole entry, looked up, the tested form may be a part): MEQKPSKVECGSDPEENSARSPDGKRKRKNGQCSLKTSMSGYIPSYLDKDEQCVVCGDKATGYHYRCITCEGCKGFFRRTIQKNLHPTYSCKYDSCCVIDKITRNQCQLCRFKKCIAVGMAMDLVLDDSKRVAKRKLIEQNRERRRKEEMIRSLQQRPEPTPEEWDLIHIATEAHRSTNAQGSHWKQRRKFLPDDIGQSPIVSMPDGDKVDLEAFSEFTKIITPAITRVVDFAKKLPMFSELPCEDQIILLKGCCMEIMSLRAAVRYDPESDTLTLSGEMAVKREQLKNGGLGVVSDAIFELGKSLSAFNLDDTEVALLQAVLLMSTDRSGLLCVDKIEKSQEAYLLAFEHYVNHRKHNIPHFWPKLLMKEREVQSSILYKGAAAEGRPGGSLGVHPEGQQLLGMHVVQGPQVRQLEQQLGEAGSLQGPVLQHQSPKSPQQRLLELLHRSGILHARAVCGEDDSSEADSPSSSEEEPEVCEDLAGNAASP
Chain of Retinoic acid receptor RXR-alpha (Homo sapiens) (P19793 whole entry, looked up, the tested form may be a part): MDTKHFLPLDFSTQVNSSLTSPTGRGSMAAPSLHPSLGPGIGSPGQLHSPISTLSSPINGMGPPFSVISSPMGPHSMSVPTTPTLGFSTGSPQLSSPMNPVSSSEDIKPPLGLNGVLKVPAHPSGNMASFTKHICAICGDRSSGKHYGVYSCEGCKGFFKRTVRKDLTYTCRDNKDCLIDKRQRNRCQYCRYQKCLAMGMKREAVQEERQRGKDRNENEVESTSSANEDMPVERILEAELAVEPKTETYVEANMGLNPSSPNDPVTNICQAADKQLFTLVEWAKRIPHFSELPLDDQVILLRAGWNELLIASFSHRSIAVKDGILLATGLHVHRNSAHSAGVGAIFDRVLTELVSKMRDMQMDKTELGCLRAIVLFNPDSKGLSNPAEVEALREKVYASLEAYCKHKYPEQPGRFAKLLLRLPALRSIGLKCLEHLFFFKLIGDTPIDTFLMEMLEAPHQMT
Chain of human Vitamin D Receptor (VDR), VDR (gene 7421) (P11473 whole entry, looked up, the tested form may be a part): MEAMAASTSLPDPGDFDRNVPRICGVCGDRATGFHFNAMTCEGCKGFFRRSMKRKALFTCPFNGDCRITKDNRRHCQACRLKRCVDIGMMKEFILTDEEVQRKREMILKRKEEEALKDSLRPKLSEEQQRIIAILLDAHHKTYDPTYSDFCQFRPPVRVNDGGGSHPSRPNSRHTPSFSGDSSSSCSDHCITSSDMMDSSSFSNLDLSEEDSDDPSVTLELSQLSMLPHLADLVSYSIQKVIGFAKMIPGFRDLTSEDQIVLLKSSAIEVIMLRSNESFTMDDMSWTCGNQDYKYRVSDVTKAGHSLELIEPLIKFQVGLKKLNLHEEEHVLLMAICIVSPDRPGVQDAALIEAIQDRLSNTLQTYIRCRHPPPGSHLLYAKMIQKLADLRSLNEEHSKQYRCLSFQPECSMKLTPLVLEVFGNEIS
Chain of human RAR-related Orphan Receptor gamma (RORg), RORC (gene 6097) (P51449 whole entry, looked up, the tested form may be a part): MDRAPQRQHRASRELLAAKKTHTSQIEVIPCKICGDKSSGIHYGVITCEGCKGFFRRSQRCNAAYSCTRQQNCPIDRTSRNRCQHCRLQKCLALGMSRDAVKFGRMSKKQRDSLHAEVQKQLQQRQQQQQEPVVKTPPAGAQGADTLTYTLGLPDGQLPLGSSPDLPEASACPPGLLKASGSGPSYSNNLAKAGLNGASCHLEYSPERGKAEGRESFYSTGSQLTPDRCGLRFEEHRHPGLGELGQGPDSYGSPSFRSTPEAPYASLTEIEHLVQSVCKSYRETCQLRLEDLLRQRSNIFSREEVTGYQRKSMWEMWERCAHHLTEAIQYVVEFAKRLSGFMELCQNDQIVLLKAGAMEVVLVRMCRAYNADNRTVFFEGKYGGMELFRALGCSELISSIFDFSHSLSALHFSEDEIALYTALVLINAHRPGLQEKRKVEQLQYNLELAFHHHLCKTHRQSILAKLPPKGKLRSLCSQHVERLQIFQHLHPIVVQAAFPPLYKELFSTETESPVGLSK
Chain of human RAR-related Orphan Receptor beta (RORb), RORB (gene 6096) (Q92753 whole entry, looked up, the tested form may be a part): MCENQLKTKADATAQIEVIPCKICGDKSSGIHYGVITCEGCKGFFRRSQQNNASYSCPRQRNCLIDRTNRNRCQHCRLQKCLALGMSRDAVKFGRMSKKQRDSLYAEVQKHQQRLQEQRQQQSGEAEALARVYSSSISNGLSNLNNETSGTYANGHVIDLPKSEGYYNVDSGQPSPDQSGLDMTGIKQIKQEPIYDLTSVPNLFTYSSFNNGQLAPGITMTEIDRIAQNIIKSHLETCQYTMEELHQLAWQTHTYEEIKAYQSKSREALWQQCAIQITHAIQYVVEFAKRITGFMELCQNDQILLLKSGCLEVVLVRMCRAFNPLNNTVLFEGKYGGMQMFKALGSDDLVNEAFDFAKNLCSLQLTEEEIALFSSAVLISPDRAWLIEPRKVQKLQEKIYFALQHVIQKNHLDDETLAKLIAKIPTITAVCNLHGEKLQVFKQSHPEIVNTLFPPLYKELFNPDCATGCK

Turning to `Oc1ccc(/C=C/c2cc(O)cc(O)c2)cc1`, the compound was called inactive in [1], in [2], in [3], in assay [4], in assay [5] and in [10]. Moreover, the outcome in [11], in assay [12], in [13], in [14], in [16] and in [18] was inactive. The result in assay [19] was inactive. The AC50 in assay [6] is 10.1 µM (active); in assay [7], 20 µM (active); in assay [8], 9.4 µM (active); in assay [9], 20 µM (active); in assay [15], 20 µM (active); in assay [17], 20 µM (active).

Take `CC(C)[N+](C)(CCOC(=O)C1c2ccccc2Oc2ccccc21)C(C)C`: the compound was classed as inactive in [1], in assay [2], in assay [5], in assay [6], in assay [7] and in assay [8]. For the same compound, the outcome in [9], in assay [10], in assay [11], in [12], in assay [13] and in [14] was inactive. Moreover, the result in [15], in [16], in assay [17], in [18] and in [19] was inactive.

Turning to `C=C(C)[C@@H]1CC=C(C)CC1`, the compound was classed as inactive in assay [1], in assay [2] and in [4].

For the compound `Nc1ccc(O)c([N+](=O)[O-])c1`, the outcome in assay [1], in [2], in assay [3], in assay [4], in [5] and in assay [12] was inactive.

In the case of `CCCCOCCOC(=O)COc1ccc(Cl)cc1Cl`, the call in [1] and in assay [2] was inactive.

Take `CCCCC(=O)O`: the compound was classed as inactive in assay [1] and in [2].

On to `Cc1ccccc1CCO`, for which the compound was called inactive in assay [1], in assay [2], in assay [3], in assay [4] and in assay [12].

As for `CCCCCCCCCCCC(C)=O`, the outcome in assay [1], in assay [2], in assay [3], in assay [12], in [18] and in assay [19] was inactive. The AC50 is 25.9 µM (active) in assay [4]; 20 µM (active) in assay [6]; 31.3 µM (active) in assay [7]; 29.8 µM (active) in [8]; 32.5 µM (active) in assay [9]; 28.6 µM (active) in assay [10]. For the same compound, the half-maximal activity concentration (AC50) in [11] is 35 µM (active); in assay [13], 29.9 µM (active); in [14] it was 0.016 µM (active); in assay [15], 37.8 µM (active); in [16], 28.1 µM (active); in assay [17], 33.9 µM (active).

As for `CC(C)CO`, the compound was classed as inactive in assay [1].

With `Nc1ccc(C(=O)O)cc1`, the compound was classed as inactive in [1], in [2], in assay [6], in assay [7], in assay [8] and in [9]. In addition, the outcome in assay [10], in assay [11], in [13], in [14], in assay [15] and in [16] was inactive. Moreover, the outcome in [17], in assay [18] and in assay [19] was inactive.

`C=CCNCC=C`: the result in assay [1], in assay [3] and in assay [5] was inactive.

For the compound `CC=CC(=O)OCC(C)C`, the result in assay [1], in assay [3] and in assay [5] was inactive.

In the case of `N=C1C=CC(=C(c2ccc(N)cc2)c2ccc(N)cc2)C=C1`, the result in [2] and in assay [3] was inactive.

In general, AC50 refers to the concentration at which the activity in the assay is half-maximal.

The record behind these values is PubChem BioAssay (EPA / NIEHS).
